# Hit rate of the full screen: of about 39,000 compounds, about 500 (1.3%) were called active. The list comes from a sample in which actives are over-represented; it also holds similar structures and randomly drawn compounds.
# Test system: S. aureus RN4220
# Assay: growth inhibition call (relative growth <= 0.2)
# Conditions: 50 µM
row,Compound,growth inhibition call
1,NC(=O)N1C(=O)[C@H]2[C@H](C1=O)[C@H]1C=C(CCCO)[C@@H]2[C@H](c2ccc(CN3CCCC3)cc2)N1Cc1sc2ccccc2c1Cl,inactive
2,COc1ccc(NC(=O)N(C)C[C@H]2Oc3ccc(NC(=O)C4CC4)cc3C(=O)N([C@@H](C)CO)C[C@@H]2C)cc1,inactive
3,NNCCc1ccccc1,active
4,CC(C)=CCc1c2c(c3occ(-c4ccc(O)cc4)c(=O)c3c1O)C=CC(C)(C)O2,inactive
5,C[C@@H]1CN([C@@H](C)CO)C(=O)c2ccccc2-c2ccccc2CO[C@@H]1CN(C)Cc1ccccc1C(F)(F)F,inactive
6,C[C@H]1CNC(=O)O1,inactive
7,C[C@H](CO)N1C[C@H](C)[C@@H](CN(C)C(=O)NC2CCCC2)Oc2cc(Br)ccc2S1(=O)=O,inactive
8,Cn1cnc(CCNC(=O)C[C@H]2CC[C@H]3[C@@H](COC[C@@H](O)CN3C(=O)Nc3ccc(C(F)(F)F)cc3)O2)c1,active
9,CCCCC/C=C/CCC(=O)N[C@H]1[C@H](Oc2c3cc4cc2Oc2ccc(cc2Cl)[C@@H](O[C@@H]2O[C@H](CO)[C@@H](O)[C@H](O)[C@H]2NC(C)=O)[C@@H]2NC(=O)[C@H](NC(=O)[C@@H]4NC(=O)[C@H]4NC(=O)[C@@H](Cc5ccc(c(Cl)c5)O3)NC(=O)[C@H](N)c3ccc(O)c(c3)Oc3cc(O)cc4c3)c3ccc(O)c(c3)-c3c(O[C@H]4O[C@H](CO)[C@@H](O)[C@H](O)[C@@H]4O)cc(O)cc3[C@@H](C(=O)O)NC2=O)O[C@H](CO)[C@@H](O)[C@@H]1O,active
10,C[C@@H]1CCCCO[C@@H](CN(C)C(=O)Nc2ccc(F)cc2)[C@H](C)CN([C@H](C)CO)C(=O)c2cc(NS(=O)(=O)c3ccc(F)cc3)ccc2O1,inactive
11,CO[C@@H]1CN(C)C(=O)c2ccc(NC(=O)Nc3ccc(F)cc3)cc2OC[C@@H](C)N(C(=O)c2ccc(F)cc2)C[C@H]1C,inactive
12,C[C@@H]1CN([C@@H](C)CO)S(=O)(=O)c2ccc(C#Cc3ccccc3)cc2O[C@@H]1CN(C)C(=O)CN(C)C,active
13,C[C@@H]1CN([C@H](C)CO)C(=O)Cc2cc(NC(=O)Nc3ccc(C(F)(F)F)cc3)ccc2O[C@@H]1CN(C)C(=O)Nc1cccc2ccccc12,inactive
14,CCn1cc(C(=O)N2CCN(C)CC2)c(=O)c2cc(S(=O)(=O)N(C)C)ccc21,inactive
15,Cc1nc2c(=O)n(C)c(=O)n(C)c2nc1Cl,active
16,C[C@H](CO)N1C[C@H](C)[C@H](CN(C)Cc2ccccc2)Oc2ccc(NC(=O)CCN3CCOCC3)cc2CC1=O,inactive
17,C[C@H](CO)N1C[C@H](C)[C@H](CN(C)Cc2ccc(C(F)(F)F)cc2)Oc2ccc(NS(=O)(=O)c3ccc(Cl)cc3)cc2C1=O,inactive
18,CCC1OC(=O)C(C)C(OC2CC(C)(OC)C(O)C(C)O2)C(C)C(OC2OC(C)CC(N(C)C)C2O)C(C)(O)CC(C)C(=NOCOCCOC)C(C)C(O)C1(C)O (stereo not drawn),active
19,Cc1cc(C2CCCCC2)n(O)c(=O)c1.NCCO,active
20,COc1cc(N2CCC(N(C)C)CC2)ccc1Nc1ncc(Cl)c(Nc2ccccc2P(C)(C)=O)n1,inactive
21,C[C@@H]1CN([C@H](C)CO)C(=O)c2cccc(NC(=O)NC3CCCCC3)c2O[C@H]1CN(C)C(=O)Nc1ccc(C(F)(F)F)cc1,inactive
22,COc1ccc2c3c(n(c2c1)C)[C@H](CO)N(CC1CCOCC1)C[C@]13CN(C1)C(=O)Cc1cccnc1,inactive
23,C[C@H]1CN([C@@H](C)CO)C(=O)CCCn2nncc2CO[C@@H]1CN(C)C(=O)Nc1cccc(C(F)(F)F)c1,inactive
24,C[C@@H]1CCCCO[C@H](CN(C)C)[C@H](C)CN([C@H](C)CO)C(=O)c2cc(NS(=O)(=O)c3cn(C)cn3)ccc2O1,inactive
25,CN1C(=O)c2cc(NC(=O)Nc3ccccc3F)ccc2OC[C@@H]2O[C@@H](CC(=O)NCc3ccc(-c4ccccc4)cc3)CC[C@H]21,inactive

row,Compound,growth inhibition call
1,N[C@@H](C(=O)N[C@@H]1C(=O)N2C(C(=O)O)=C(Cl)CC[C@H]12)c1ccccc1,active
2,Cc1noc(C)c1NC(=O)Nc1ccc2c(c1)CC(=O)N([C@H](C)CO)C[C@@H](C)[C@@H](CN(C)C(=O)Nc1ccc(C(F)(F)F)cc1)O2,inactive
3,COCC#Cc1ccc2c(c1)O[C@@H](CN(C)C(=O)c1ccccc1)[C@@H](C)CN([C@@H](C)CO)S2(=O)=O,inactive
4,C[C@H]1CN([C@@H](C)CO)C(=O)CCCn2cc(nn2)CO[C@H]1CN(C)C(=O)Nc1ccc(C(F)(F)F)cc1,inactive
5,C[C@@H]1CN([C@@H](C)CO)C(=O)c2cccc(NC(=O)Nc3ccc(F)cc3)c2O[C@H]1CN(C)C(=O)Nc1ccc(C(F)(F)F)cc1,inactive
6,O=c1oc2ccccc2c(O)c1Cc1c(O)c2ccccc2oc1=O,active
7,CN1CCN(C(=O)C[C@@H]2CC[C@H]3[C@@H](COC[C@H](O)CN3C(=O)Nc3cc(Cl)cc(Cl)c3)O2)CC1,inactive
8,Cc1ccc(CNc2ccc3c(c2)ncn3C2CCCCC2)cc1,active
9,C[C@H](CO)N1C[C@H](C)[C@H](CN(C)C(=O)CCCN(C)C)OCCCC[C@H](C)Oc2ccc(NC(=O)Nc3ccc(C(F)(F)F)cc3)cc2C1=O,inactive
10,C[C@H]1CN([C@@H](C)CO)C(=O)c2cccc(NC(=O)C3CCCCC3)c2O[C@H]1CN(C)C(=O)Nc1ccc(C(F)(F)F)cc1,inactive
11,C[C@H]1CN([C@@H](C)CO)C(=O)c2cc(NS(=O)(=O)c3cn(C)cn3)ccc2O[C@@H]1CN(C)S(=O)(=O)c1cn(C)cn1,inactive
12,O=C(N[C@@H](c1ccc(-c2ccccc2)cc1)c1cnccn1)C1CCN(Cc2cccc(C(F)(F)F)c2)CC1,inactive
13,C[C@H](CO)N1C[C@H](C)[C@@H](CN(C)Cc2ccncc2)OCCCC[C@H](C)Oc2ccc(NC(=O)Nc3ccc4c(c3)OCO4)cc2C1=O,inactive
14,C[C@@H]1CN([C@@H](C)CO)C(=O)c2cc(NS(=O)(=O)c3cn(C)cn3)ccc2O[C@@H]1CN(C)S(=O)(=O)c1cccs1,inactive
15,NC(=O)c1cc[n+](CC2=C(C(=O)[O-])N3C(=O)C(NC(=O)Cc4cccs4)C3SC2)cc1 (stereo not drawn),active
16,C[C@H]1CN([C@@H](C)CO)C(=O)Cc2cc(NS(=O)(=O)c3cn(C)cn3)ccc2O[C@H]1CN(C)C(=O)NC1CCCCC1,inactive
17,CCn1cc(C(=O)O)c(=O)c2cc(F)c(N3CCN(C)CC3)cc21.CS(=O)(=O)O,active
18,N=C(N=C(N)N)NCCc1ccccc1,inactive
19,COc1ccc(C#Cc2ccc3c(c2)[C@@]2(C(=O)N3C(=O)N[C@@H](C)c3ccccc3)[C@H](c3ccc(OCCO)cc3)N3[C@H](c4ccccc4)[C@H](c4ccccc4)OC(=O)[C@H]3[C@@H]2C(=O)O)cc1,inactive
20,COc1ccc(S(=O)(=O)N(C)C[C@@H]2Oc3c(NC(=O)Nc4c(C)noc4C)cccc3C(=O)N([C@@H](C)CO)C[C@H]2C)cc1,inactive
21,C[C@@H]1CN([C@H](C)CO)C(=O)c2cc(NS(=O)(=O)c3cn(C)cn3)ccc2O[C@H]1CN(C)Cc1ccc(C(=O)Nc2ccccc2N)cc1,inactive
22,CO[C@@]1(NC(=O)CSC[C@@H](N)C(=O)O)C(=O)N2C(C(=O)O)=C(CSc3nnnn3C)CS[C@@H]21,inactive
23,O=C(Nc1cc(C(F)(F)F)cc(C(F)(F)F)c1)Nc1cnn(-c2ccc([N+](=O)[O-])cc2)c1C(F)(F)F,inactive
24,Cc1noc(C)c1NC(=O)Nc1ccc2c(c1)C(=O)N([C@H](C)CO)C[C@H](C)[C@H](CN(C)C(=O)Nc1ccc(C(F)(F)F)cc1)O2,active
25,Nc1ccc(-n2cc(CCC(=O)NO)nn2)cc1,inactive

row,Compound,growth inhibition call
1,CC1COc2c(C3(N)CC3)c(F)cc3c(=O)c(C(=O)O)cn1c23.CS(=O)(=O)O (stereo not drawn),inactive
2,COc1cc(Cc2cnc(N)nc2N)cc(OC)c1OC,active
3,CO[C@H]1C[C@H](O[C@H]2[C@H](C)[C@@H](O[C@H]3O[C@H](C)C[C@H](N(C)C)[C@H]3O)[C@@H](C)C[C@]3(CO3)C(=O)[C@H](C)[C@@H](O)[C@@H](C)[C@@H](C)OC(=O)[C@@H]2C)O[C@@H](C)[C@@H]1O,active
4,CN(C)CCCNC(=O)C[C@H]1CC[C@H]2[C@@H](COC[C@@H](O)CN2S(=O)(=O)c2ccc(F)cc2)O1,inactive
5,C=C1C[C@]23CC[C@@H]4[C@@](C)(CCC[C@@]4(C)C(=O)O)[C@H]2CC[C@H]1C3,active
6,C[C@H](CO)N1C[C@H](C)[C@H](CN(C)C(=O)Nc2cccc3ccccc23)Oc2c(NC(=O)Nc3ccc(C(F)(F)F)cc3)cccc2C1=O,inactive
7,Cc1cc(=O)n2nc(CC(=O)NCCCn3c(C)cccc3=O)nc2[nH]1,inactive
8,COc1cc(CN2CCC(C(=O)N[C@@H](c3ccc(-c4ccccc4)cc3)c3cnccn3)CC2)cc(OC)c1,inactive
9,CC(C)NC(=O)Nc1cccc2c1O[C@@H](CN(C)S(=O)(=O)c1ccc(F)cc1)[C@H](C)CN([C@@H](C)CO)C2=O,inactive
10,C[C@H]1CN([C@@H](C)CO)C(=O)c2cc(NC(=O)NC3CCCCC3)ccc2O[C@H]1CN(C)Cc1ccc(Cl)c(Cl)c1,inactive
11,CCCCCCCCCCCCCCCC(=O)O[C@@H]1[C@@H](O)[C@@H](O)[C@@H]([C@H](NC(=O)[C@@H]2C[C@@H](CCC)CN2C)[C@H](C)Cl)O[C@@H]1SC,inactive
12,O=C(NO)c1cn(-c2cccc(C(=O)N3CCC4(CC3)C(=O)NCN4c3ccccc3)c2)nn1,active
13,C[C@@H]1CN([C@@H](C)CO)S(=O)(=O)c2ccc(C#Cc3ccncc3)cc2O[C@H]1CN(C)C(=O)C1CCOCC1,inactive
14,C[C@H](CO)N1C[C@H](C)[C@@H](CN(C)Cc2ccc(C(F)(F)F)cc2)OCCCC[C@H](C)Oc2ccc(NC(=O)c3ccncc3)cc2C1=O,inactive
15,CC(=O)Oc1cccc(O)c1,inactive
16,O=C(Cn1cc(CN2C(=O)COC[C@H]2c2ccccc2)nn1)N1CCC2(CC1)C(=O)NCN2c1ccccc1,inactive
17,C[C@@H]1CN([C@@H](C)CO)C(=O)c2cc(NS(=O)(=O)c3ccccc3)ccc2O[C@@H](C)CCCCO[C@H]1CN(C)S(=O)(=O)c1cn(C)cn1,inactive
18,COc1cc(OC)cc(-c2ccc([C@H]3CC(=O)C[C@@H](c4ccccc4)C34C(=O)c3ccccc3C4=O)cc2)c1,active
19,CO[C@@H]1[C@@H](O[C@@H]2O[C@H](C)[C@@H](O[C@H]3C[C@@](C)(O)[C@@H](OC(=O)CC(C)C)[C@H](C)O3)[C@H](N(C)C)[C@H]2O)[C@@H](CC=O)C[C@@H](C)[C@@H](O)/C=C/C=C/CC(C)OC(=O)C[C@H]1OC(C)=O (stereo partly drawn),inactive
20,C[C@H]1CN([C@@H](C)CO)C(=O)c2cc(NC(=O)Cn3cnnn3)ccc2O[C@H]1CN(C)Cc1ccc(Cl)c(Cl)c1,inactive
21,C[C@H]1CN([C@@H](C)CO)C(=O)c2cccc(NC(=O)Nc3ccc(C(F)(F)F)cc3)c2O[C@H]1CN(C)C(=O)NC1CCCCC1,active
22,O=C(N[C@H](c1ccc(F)cc1)c1ccc2ccccc2n1)C1CCN(Cc2ccc(Oc3ccccc3)cc2)CC1,inactive
23,O=c1c(O)nnc2n1CCN2c1ccccc1,inactive

# Source: the antibiotic and cytotoxicity screens of Wong et al. (2023)
